Here are results for one sequence from article PMC7862700, “An all-to-all approach to the identification of sequence-specific readers for epigenetic DNA modifications on cytosine”.

Experiment in all cases: DAPPL (digital affinity profiling via proximity ligation, sequencing); 10 mM Tris-HCl pH 7.5, 50 mM NaCl, 1 mM DTT, 4% glycerol, room temperature, 30 min; GST-TFs on glutathione beads, 16-mer random dsDNA library, 0.1% formaldehyde crosslink after washing; high values mean tight binding
What all share (settings): protein: recombinant; tags: N-terminal GST; dsDNA, one strand shown

In experiment [1] the target is T1, FLI1 (Homo sapiens, UniProt Q01543 1-452).
T1 sequence: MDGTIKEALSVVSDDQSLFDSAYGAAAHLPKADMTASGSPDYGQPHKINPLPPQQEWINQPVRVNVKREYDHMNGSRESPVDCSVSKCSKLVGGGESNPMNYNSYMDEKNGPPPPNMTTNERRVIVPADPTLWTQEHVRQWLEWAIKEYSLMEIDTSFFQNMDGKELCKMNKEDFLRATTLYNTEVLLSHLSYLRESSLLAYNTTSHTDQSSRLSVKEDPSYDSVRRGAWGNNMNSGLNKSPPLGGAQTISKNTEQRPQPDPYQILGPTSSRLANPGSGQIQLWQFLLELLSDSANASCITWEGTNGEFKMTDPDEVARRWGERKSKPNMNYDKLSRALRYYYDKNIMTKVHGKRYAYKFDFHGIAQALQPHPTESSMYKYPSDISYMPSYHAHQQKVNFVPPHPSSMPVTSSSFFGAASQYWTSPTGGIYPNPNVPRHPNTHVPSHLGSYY
In short, it runs like this:
(§1)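 Binding signal is given per hexamer as its read frequency for a factor divided by its frequency in the tag-only sample. GST-fused human transcription factors were expressed in yeast, captured on glutathione beads, barcoded with DNA and pooled with that sample, then incubated with 200 nmole of a 16-mer random double-stranded DNA library in Tris/NaCl/DTT/glycerol buffer for 30 min at room temperature. The pools were then washed, crosslinked, proximity-ligated, amplified by PCR and sequenced on an Illumina NextSeq500.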

Experiment [2] has as its target T2, ELK1 (Homo sapiens, UniProt P19419 1-428).
T2 sequence: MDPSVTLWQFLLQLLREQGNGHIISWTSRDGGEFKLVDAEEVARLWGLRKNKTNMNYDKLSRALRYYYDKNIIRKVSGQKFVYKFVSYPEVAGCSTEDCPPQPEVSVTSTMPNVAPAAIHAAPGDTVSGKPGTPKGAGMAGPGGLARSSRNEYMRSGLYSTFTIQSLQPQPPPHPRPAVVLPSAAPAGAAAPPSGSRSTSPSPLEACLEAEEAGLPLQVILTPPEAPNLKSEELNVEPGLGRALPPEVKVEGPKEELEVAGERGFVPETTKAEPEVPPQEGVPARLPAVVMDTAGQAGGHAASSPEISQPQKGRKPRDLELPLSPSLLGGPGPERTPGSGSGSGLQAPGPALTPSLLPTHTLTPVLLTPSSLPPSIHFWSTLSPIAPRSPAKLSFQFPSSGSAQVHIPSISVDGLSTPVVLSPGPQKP
In short, it runs like this: as §1

Experiment [3] has as its target T3, GABPA (Homo sapiens, UniProt Q06546 1-454).
T3 sequence: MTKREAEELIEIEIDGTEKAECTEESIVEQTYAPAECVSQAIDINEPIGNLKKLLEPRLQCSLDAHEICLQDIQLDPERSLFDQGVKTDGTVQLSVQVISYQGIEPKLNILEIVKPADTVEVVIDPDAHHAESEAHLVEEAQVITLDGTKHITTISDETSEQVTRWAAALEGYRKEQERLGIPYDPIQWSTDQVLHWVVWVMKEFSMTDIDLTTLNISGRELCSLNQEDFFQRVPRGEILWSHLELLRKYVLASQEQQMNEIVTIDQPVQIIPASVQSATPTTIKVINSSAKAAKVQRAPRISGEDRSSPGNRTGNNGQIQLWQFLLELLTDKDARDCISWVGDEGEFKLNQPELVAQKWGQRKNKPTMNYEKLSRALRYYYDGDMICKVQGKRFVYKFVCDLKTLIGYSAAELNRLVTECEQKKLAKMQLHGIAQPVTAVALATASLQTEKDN
In a few lines: as §1

For experiment [4], the target named is T4, ERG (Homo sapiens, UniProt P11308 1-479).
T4 sequence: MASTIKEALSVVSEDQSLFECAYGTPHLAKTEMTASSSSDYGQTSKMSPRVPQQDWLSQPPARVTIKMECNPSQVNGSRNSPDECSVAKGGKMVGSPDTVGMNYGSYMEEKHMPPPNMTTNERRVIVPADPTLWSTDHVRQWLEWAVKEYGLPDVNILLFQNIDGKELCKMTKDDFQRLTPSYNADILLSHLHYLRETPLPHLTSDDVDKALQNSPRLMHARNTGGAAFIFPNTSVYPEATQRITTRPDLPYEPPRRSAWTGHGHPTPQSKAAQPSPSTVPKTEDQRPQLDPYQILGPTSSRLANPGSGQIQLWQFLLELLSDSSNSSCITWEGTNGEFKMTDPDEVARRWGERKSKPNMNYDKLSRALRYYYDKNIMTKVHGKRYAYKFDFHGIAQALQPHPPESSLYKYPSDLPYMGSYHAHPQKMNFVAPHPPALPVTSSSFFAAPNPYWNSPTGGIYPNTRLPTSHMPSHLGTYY
In short, it runs like this:
as §1

Experiment [5] deals with ELF1 (Homo sapiens, UniProt P32519 1-619). In a few lines:
as §1

The target in experiment [6] is T5, EHF (Homo sapiens, UniProt Q9NZC4 1-300).
T5 sequence: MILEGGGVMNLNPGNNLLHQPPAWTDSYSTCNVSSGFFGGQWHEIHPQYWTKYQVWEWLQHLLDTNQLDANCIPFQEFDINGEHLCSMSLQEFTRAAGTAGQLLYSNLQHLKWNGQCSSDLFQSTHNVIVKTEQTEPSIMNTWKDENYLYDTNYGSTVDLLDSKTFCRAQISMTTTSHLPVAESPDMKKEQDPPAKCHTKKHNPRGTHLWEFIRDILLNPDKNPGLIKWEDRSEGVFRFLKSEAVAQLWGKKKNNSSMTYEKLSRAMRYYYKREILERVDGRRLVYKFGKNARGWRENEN
In short, it runs like this: as §1

Experiment [7] has as its target SPI1 (Homo sapiens, UniProt P17947 1-270). In a few lines:
as §1

In experiment [8] the target is SPIB (Homo sapiens, UniProt Q01892 1-262). In short, it runs like this:
as §1

For experiment [9], the target named is T6, ELK3 (Homo sapiens, UniProt P41970 1-407).
T6 sequence: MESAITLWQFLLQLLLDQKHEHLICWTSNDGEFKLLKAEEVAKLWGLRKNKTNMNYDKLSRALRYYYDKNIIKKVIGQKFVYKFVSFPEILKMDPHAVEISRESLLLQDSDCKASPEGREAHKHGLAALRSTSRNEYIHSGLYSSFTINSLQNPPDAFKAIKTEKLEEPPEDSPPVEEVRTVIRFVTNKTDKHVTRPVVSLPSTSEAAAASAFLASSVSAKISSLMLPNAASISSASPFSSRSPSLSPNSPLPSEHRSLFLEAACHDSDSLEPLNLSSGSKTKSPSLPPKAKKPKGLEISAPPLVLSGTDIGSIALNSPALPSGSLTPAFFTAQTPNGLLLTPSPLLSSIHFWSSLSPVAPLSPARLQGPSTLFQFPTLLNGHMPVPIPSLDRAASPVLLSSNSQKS
In a few lines:
as §1

Chain of ELF1 (P32519 whole entry): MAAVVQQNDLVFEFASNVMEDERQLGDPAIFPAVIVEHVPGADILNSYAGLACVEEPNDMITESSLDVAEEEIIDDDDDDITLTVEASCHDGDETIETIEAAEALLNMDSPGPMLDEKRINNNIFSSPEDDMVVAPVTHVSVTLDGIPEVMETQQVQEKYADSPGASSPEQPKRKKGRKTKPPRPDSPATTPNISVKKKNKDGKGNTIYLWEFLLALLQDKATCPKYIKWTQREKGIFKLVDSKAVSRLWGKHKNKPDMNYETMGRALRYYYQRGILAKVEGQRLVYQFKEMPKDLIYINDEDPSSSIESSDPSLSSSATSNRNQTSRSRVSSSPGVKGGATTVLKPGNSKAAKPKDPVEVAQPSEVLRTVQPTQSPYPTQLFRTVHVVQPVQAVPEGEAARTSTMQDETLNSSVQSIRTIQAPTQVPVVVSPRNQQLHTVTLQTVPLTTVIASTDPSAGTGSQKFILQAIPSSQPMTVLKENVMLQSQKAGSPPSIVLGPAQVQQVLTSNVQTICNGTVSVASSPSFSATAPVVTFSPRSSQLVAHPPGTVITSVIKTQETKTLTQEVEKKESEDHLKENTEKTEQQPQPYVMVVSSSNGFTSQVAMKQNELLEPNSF
Chain of SPIB (Q01892 whole entry): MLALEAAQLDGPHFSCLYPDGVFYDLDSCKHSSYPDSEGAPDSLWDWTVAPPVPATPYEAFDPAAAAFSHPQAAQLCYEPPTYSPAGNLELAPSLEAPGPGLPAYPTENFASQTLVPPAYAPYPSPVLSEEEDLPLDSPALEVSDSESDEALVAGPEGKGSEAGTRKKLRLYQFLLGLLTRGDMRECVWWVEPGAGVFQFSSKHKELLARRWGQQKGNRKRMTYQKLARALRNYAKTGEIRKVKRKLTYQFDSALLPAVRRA

With CCGTAA, the binding signal in [1] is 1.09 fold enrichment (6-mer frequency, TF over GST control); in [2], 1.1 fold enrichment (6-mer frequency, TF over GST control); in experiment [3], 1.1 fold enrichment (6-mer frequency, TF over GST control); in experiment [4], 1.14 fold enrichment (6-mer frequency, TF over GST control); in [5], 1.09 fold enrichment (6-mer frequency, TF over GST control); in [6] it was 1.17 fold enrichment (6-mer frequency, TF over GST control). For the same sequence, the binding signal in experiment [7] is 1.13 fold enrichment (6-mer frequency, TF over GST control); in experiment [8], 1.06 fold enrichment (6-mer frequency, TF over GST control); in experiment [9], 1.14 fold enrichment (6-mer frequency, TF over GST control).
